Hits are enriched below; roughly 2.8% of the tested compounds scored in any of these assays.
Pol iota inh = blocks human DNA polymerase iota activity; Q9UNA4; Pol iota fluorescent replication assay, 10 min; Potency, µM (top dose mostly 115 µM), inactives show at the top dose activity, negative = inhibition, actives largely listed as inhibitors; actives 1% (n = 390,000); note: potency is the fitted concentration of half-maximal effect
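Fluorescent replication assay read twice, at 0 min and 10 min after adding 50 nM (final) substrate. Enzyme (10 nM) and compounds were first incubated 15 min at room temperature; enzyme-free buffer wells were negative controls.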
Pol kappa inh = inhibitors of human DNA polymerase kappa; Potency, µM (series often up to 107 µM), for inactives: top-dose activity, negative = inhibition, hits mostly inhibitors; AID 588579; Q9UBT6; purified Pol kappa, fluorescent DNA synthesis assay, 10 min; actives 0.53% (n = 400,000); note: potency is the fitted concentration of half-maximal effect; % is set by controls: 0 for no effect and ±100 for the full control effect
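Readout: fluorescence, taken kinetically at 0 and 10 min. Conditions: 10 nM Pol kappa, 15 min RT compound preincubation, 50 nM substrate final. Controls: enzyme-free buffer wells.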
PI5P4Ka inh = inhibitors of human PI5P4K alpha; P48426; PI5P4Kalpha enzyme, ADP-Glo luminescence, 60 min; active compounds read low; max response, %; actives 1.2% (n = 330,000); AID 652105; active = max response of -50% or lower; inconclusive = between -30% and -50%; inactive = -30% or higher; note: value at the top dose of about 77 µM; % is set by controls: 0 for no effect and ±100 for the full control effect
Target sequence (P48426 whole entry, looked up): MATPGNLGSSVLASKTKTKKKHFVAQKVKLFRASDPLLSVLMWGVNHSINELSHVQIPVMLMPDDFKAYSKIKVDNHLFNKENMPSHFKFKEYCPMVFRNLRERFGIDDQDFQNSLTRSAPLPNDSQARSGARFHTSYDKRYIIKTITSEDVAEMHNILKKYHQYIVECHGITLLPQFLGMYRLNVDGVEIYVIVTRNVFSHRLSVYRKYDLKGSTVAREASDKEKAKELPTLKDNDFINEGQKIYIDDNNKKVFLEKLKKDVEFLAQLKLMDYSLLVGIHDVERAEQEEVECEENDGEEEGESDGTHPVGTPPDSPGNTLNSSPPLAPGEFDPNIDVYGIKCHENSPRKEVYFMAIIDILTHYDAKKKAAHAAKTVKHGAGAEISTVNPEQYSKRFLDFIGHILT
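Human PI5P4Kalpha with substrate in 0.038 M HEPES pH 7.4, 0.28 mM EGTA, 0.1% CHAPS, 5% DMSO; reaction started with 5 microM ATP (final), 60 min at room temperature. ADP formed read by ADP-Glo luminescence.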
WRN helicase inh = blocks human WRN helicase | Potency, µM (doses to about 114 µM), without a hit: at the top dose activity change, negative = inhibition, most hits filed as inhibitors | Q14191 | actives 0.46% (n = 360,000) | WRN helicase unwinding, fluorescent forked duplex, kinetic; note: potency is the fitted concentration of half-maximal effect; % is set by controls: 0 for no effect and ±100 for the full control effect; nearly all actives have a fitted effect of over 55% in size
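Fluorescence dequenching readout, ex 525 nm/em 598 nm, kinetic mode: forked duplex DNA (100 nM final) with adjacent fluorophore and quencher unwound by WRN (20 nM final) with 2 mM ATP. Compound preincubation 15 min, room temperature.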
Pol eta inh = inhibitors of human DNA polymerase eta | recombinant Pol eta, fluorescent DNA replication assay | actives 1.2% (n = 390,000) | AID 588591 | Potency, µM (titrated, usually from 114 µM), for inactives: top-dose activity change, negative = inhibition, actives largely listed as inhibitors; note: potency is the fitted concentration of half-maximal effect; % is set by controls: 0 for no effect and ±100 for the full control effect
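Fluorescent replication assay: 50 nM final substrate added after a 15 min room-temperature compound preincubation with 10 nM enzyme. Signal taken at 0 min and again at 10 min.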
Pol beta inh = inhibitors of human DNA polymerase beta | Pol beta primer extension/strand displacement, fluorescence kinetic | actives 1.3% (n = 340,000) | Potency, µM (titrated, usually from 114 µM), without a hit: at the highest dose activity change, negative = inhibition, actives largely listed as inhibitors | P06746; note: potency is the fitted concentration of half-maximal effect; % is set by controls: 0 for no effect and ±100 for the full control effect
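Reaction started by 50 nM substrate onto compound-treated Pol beta (10 nM, 15 min preincubation, room temperature); plates read at 0 min and 10 min. Normalized concentration-effect data fitted by four-parameter Hill equation.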
An asterisk follows results filed as active; u = inconclusive; x = not tested or not shown; ! = repeats disagree; [ ] = remark or other dose. Unless noted, calls come from the whole dose curve; as a rule, active = well fitted curve in the direction sought with a large enough effect; inconclusive = small, poorly fitted or top-dose-only effect, or another doubt; inactive = no such curve, though single readings can be large; an effect the other way counts as inactive or inconclusive.

SMILES | Pol iota inh | Pol kappa inh | PI5P4Ka inh | WRN helicase inh | Pol eta inh | Pol beta inh
Cc1ccc(/C=C/C(=O)NC2CCCCCCC2)o1 | u | -15% | -55* | -35% | -10% | 1%
CC(C)(C)n1ncc2c(=O)n(Cc3ccc(OC(F)(F)F)cc3)cnc21 | -8% | -8% | x | x | x | x
Cc1ccc(N=C2NC(=O)/C(=C/c3cccn3C)S2)cc1C | 1% | -1% | -10 | 8% | -5% | -1%
CCOc1ccc(NC(=O)COC(=O)c2ccccc2OCc2ccccc2Br)cc1 | -18% | -6% | x | x | x | x
Cc1ccc(C(=O)c2c(C)oc3c2C(=O)C(=O)c2ccccc2-3)cc1 | -45% | -4% | -13 | -35% | 45µM* | -25%
CCN(CC)/[N+]([O-])=N/OCOC(=O)C(C)c1ccc2cc(OC(C)=O)ccc2c1 (stereo not given) | -7% | 9% | x | x | x | x
CCc1ccc(/C=C/C(=O)c2cc(Br)ccc(=O)c2O)cc1 | u | u | -29 | -27% | u | 16µM*
O=C(Cc1cccs1)N=Nc1c(O)[nH]c2ccccc12 | -15% | -15% | -25 | -12% | -22% | 4%
COc1ccc(CC2=CC(=O)c3ccccc3C2=O)cc1 | 10µM* | -11% | u | -9%[11.6 µM] | u | -2%
COc1cc(C(=O)NS(=O)(=O)c2ccccc2C)ccc1Cc1cn(C)c2ccc(NC(=O)OC3CCCC3)cc12 | x | u | x | x | x | 56µM*
O=c1cc(-c2ccc(Br)cc2)[nH][nH]1 | 91% | 4% | 1 | 0% | -5% | 12%
O=C(Nc1ncccn1)C1CCCN1S(=O)(=O)c1ccc(Cl)c(Cl)c1 (stereo not given) | 16% | -7%[60.1 µM] | x | 1%[11.6 µM] | 79µM* | 17%
CCOC(=O)c1ccc(N=C2SC(C(=O)NC)CC(=O)N2Cc2ccc(F)cc2)cc1 (stereo not given) | 174% | 2% | 15 | -1% | -18% | 39%
CC(C)(C)c1[nH]nc2c1C(c1ccncc1)C(C#N)=C(N)O2 (stereo not given) | 9% | -5% | -51* | -4% | -13% | 31%
CC(=O)Nc1ccc(NC(=O)CSc2nnc(-c3cccnc3)o2)cc1 | 50µM* | -9% | -21 | -27% | 8% | x
O=C(NCc1ccco1)c1ccc(Cn2c(=S)[nH]c3ccccc3c2=O)cc1 | 95% | -30% | -2 | -28% | u | 20µM*
Cc1ccccc1N1CCN(C2CCCN(C(=O)CCN3CCCCO3)C2)CC1 (stereo not given) | 24% | -12% | -1 | -13% | -10% | 31%
C/C(CC(=O)N1CCCC1)=N\NC(=O)c1cc2ccccc2cc1O | 79µM* | u | u | -4% | -8% | -74%
O=C(NCC(c1ccc(Cl)cc1)N1CCCCC1)c1ccccc1F (stereo not given) | 7% | 16% | x | x | -20% | 10%
CCC(C)NC(=O)c1sc2nc3n(c(=O)c2c1C)CCC3 (stereo not given) | 15% | 0% | x | x | 1% | u
CC1=NN(c2nc(N)nc(/C(C#N)=C/c3ccc([N+](=O)[O-])o3)n2)C(C)(C)C1 | u | -29% | u | u | 18µM* | x
CN(C)c1ccc(CNC(=O)CN2C(=O)C3CCCCN3c3ccc(C(=O)N4CCCC4)cc32)cc1 (stereo not given) | 17% | -7%[60.1 µM] | x | x | -6% | 4%
CC(=O)CCS(=O)(=O)c1ccc(NC(C)=O)cc1 | 154% | 17% | x | -2% | -12% | u
CCOc1ccc(CCNS(=O)(=O)c2ccc3c(c2)NC(=O)CO3)cc1OCC | -7% | -2% | -9 | 8% | 6% | 0%
C=C(C)C(=O)Nc1cccc(C2=NOC3(C2)C[C@@H](C(N)=O)N(C(=O)c2ccc(Cl)cc2)C3)c1 (stereo not given in full) | 35µM* | 35µM* | u | 45µM* | 4.5µM* | 8.9µM*
SMILES | Pol iota inh | Pol kappa inh | PI5P4Ka inh | WRN helicase inh | Pol eta inh | Pol beta inh
CC(=O)Oc1cccc(N2C(=O)c3ccc(C(=O)O)cc3C2=O)c1 | -14% | 6% | x | 6% | -9% | 16%
CCOC1=CC2=C(C(=O)C(Cl)=CC2=O)[C@@H]2CN(S(=O)(=O)c3ccc(C)cc3)[C@@H](c3ccccc3)[C@H]12 | x | x | -107* | -21% | x | x
CC1CC1C(=O)OCC(=O)NCc1ccc(Cl)cc1Cl (stereo not given) | 13% | -6% | -5 | 6% | -8% | -5%
COc1cccc(NC(=O)CSc2nc(C3CC3)nc3ccccc23)c1 | u | 3% | 5 | -10%[11.6 µM] | 40µM* | -2%
Nc1cccc2c(=O)c3ccccc3[nH]c12 | 17% | -4% | -15 | -3% | -7% | 45µM*
COc1ccc(CCNC(=O)c2c[nH]n3c(=O)c(Cc4ccccc4Cl)c(C)nc23)cc1OC | -18% | 6%[60.1 µM] | x | x | x | 79µM*
CCc1ccc(NC(=O)c2sc3nc(C)cc(C)c3c2NC(=O)c2ccccc2)cc1 | -12% | -22% | x | x | 2% | 0%
N#Cc1ccccc1Cn1c(=O)n(CCCC(=O)NCc2ccccc2Cl)c(=O)c2ccccc21 | 89µM* | -60% | x | x | -10% | 1%
Cc1ccccc1CNC(=O)c1oc2c(c1C)-c1[nH]ncc1CC2 | 11% | -13% | x | x | -16% | 6%
Cc1ccc2c(c1)C1C=CCC1C(C(=O)O)N2 (stereo not given) | x | x | x | x | x | 3.5µM*
Cc1ccccc1OCc1nnc(SCc2cc(=O)c3ccc(C)c(C)c3[nH]2)n1C | 2% | -11%[60.1 µM] | x | x | -4% | 1%
COc1ccc(CN2C(=O)Cc3c2nc(N)c2c(N)nc(N4CCOCC4)c(C#N)c32)cc1 | 7.9µM* | 0% | u | 8% | u | 19%
Cc1ccccc1NC1=C/C(=N\S(=O)(=O)c2cccs2)c2ccccc2C1=O | 3.2µM* | -21% | -14 | -12%[57.1 µM] | 11µM* | 26%
O=C(CSc1nc2ccccc2c(=O)[nH]1)N1CCOCC1 | -4% | -4% | x | -4% | 9% | 3%
O=C(COc1ccc(Cl)cc1)Nc1cccc(S(=O)(=O)NC2=NCCCCC2)c1 | 16% | -5% | 0 | 2% | -19% | x
Cc1cc(O)ccc1N=Cc1c(C(F)(F)F)[nH][nH]c1=O | 8.9µM* | -5% | -22 | -12% | -1% | 14µM*
Cc1cc(O)c(C(C)C)cc1N=Cc1ccc([N+](=O)[O-])cc1 | 10µM* | -4% | 3 | u | -20% | x
C/C(=C\c1ccc(C(=O)O)cc1)c1ccc2c(c1)C(C)(C)CCC2(C)C | 32µM*! | u | 32 | 1% | u | u
O=C(O)c1ccc(Nc2nc3ccccc3c3nncn23)cc1 | 35% | -15% | x | x | -25% | -9%
COc1cc(NC(=O)Cc2c(C(=O)O)c(C)cn2C)cc(OC)c1 | 19% | -9%[60.1 µM] | x | x | -7% | -14%
